Data as given in PubChem BioAssay (NCATS).
Where “and” joins values, the source holds several entries; their conditions need not be identical. Equal entries are not always repeated. Records with an inconclusive call do not appear. Calls of active or inactive are those of the source. Unless noted, calls follow the shape of the dose curve; as a rule, active = well fitted curve in either direction with a large enough effect (not every such curve was filed as active); inconclusive = small, poorly fitted or top-dose-only effect, or another doubt; inactive = flat fitted curve, though single readings scatter.

Tests used:
[1] = AP1 Signaling Pathway (AID 357); details: ME-180 AP-1-bla reporter, EGF-induced, beta-lactamase ratio, 5 h; at 7.69 µM (top of the series) unless noted;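 also: ME-180 reporter cells stimulated with EGF at its EC50 level; % is scaled to controls: 0 for no effect and ±100 for the full control effect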
In short: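 Beta-lactamase reporter under AP-1 response element, ME-180 background. Stimulus: EC50 EGF. Compound exposure 5 h, 37 °C. Detection: CCF4, 2.5 h RT, 460/530 nm. Values: AC50 from titration.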

[2] = target: Cytochrome P450 1A2 (Homo sapiens) (UniProt P05177); test: p450-cyp1a2 (AID 410; calls by dose curve; also: potency is read from the fitted curve at half-maximal effect;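 as to activity change, negative = inhibition: -100% = full effect of reference inhibitor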)
Sequence of Cytochrome P450 1A2 (Homo sapiens) (P05177 whole entry, looked up): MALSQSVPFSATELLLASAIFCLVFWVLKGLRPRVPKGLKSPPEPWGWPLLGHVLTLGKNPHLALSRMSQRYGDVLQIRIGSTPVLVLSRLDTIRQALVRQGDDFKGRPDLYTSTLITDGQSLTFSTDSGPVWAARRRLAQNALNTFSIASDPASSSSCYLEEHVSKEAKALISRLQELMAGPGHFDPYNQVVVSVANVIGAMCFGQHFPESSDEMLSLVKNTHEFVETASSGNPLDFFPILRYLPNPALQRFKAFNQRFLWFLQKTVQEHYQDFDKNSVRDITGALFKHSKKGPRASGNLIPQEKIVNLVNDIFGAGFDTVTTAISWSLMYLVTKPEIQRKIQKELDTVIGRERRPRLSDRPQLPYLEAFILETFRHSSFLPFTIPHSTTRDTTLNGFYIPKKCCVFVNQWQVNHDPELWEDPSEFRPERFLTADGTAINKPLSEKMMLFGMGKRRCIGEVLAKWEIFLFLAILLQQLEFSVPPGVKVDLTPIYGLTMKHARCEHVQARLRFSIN
In short: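 Luminescent readout of luciferin formed from Luciferin-ME by human CYP1A2; data normalized against complete inhibition by 57 uM furafylline. Enzyme 20nM, substrate 100uM at Km, 100mM KPO4 buffer, 60 min reaction at room temperature.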

[3] = NFAT Signaling Pathway (AID 444); details: Jurkat NFAT-bla M1, carbachol, beta-lactamase ratio, 5 h; at 7.69 µM (top of the series) unless noted;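 also: carbachol stimulus at about its EC50 of 1 µM final; % is scaled to controls: 0 for no effect and ±100 for the full control effect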
In short: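 Jurkat cells with NFAT-driven β-lactamase reporter and co-expressed M1 receptor, stimulated with carbachol (final 1 uM, ~EC50), compound titration, 5 h at 37 °C. CCF4 loaded 1 h at RT; 460/530 nm ratio gave %activity and AC50.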

[4] = Stat Signaling Pathway (AID 446); details: ME-180 SIE beta-lactamase reporter, IL-6 stimulated, 5 h; at 7.69 µM (top of the series) unless noted;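 also: ME-180 cervical cancer cells given 40 pM IL-6 alongside compound; SIE-controlled beta-lactamase reporter measured as 460/530 nm FRET emission ratio; % is scaled to controls: 0 for no effect and ±100 for the full control effect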
In short: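 ME-180 SIE-bla cells; overnight plating; cpd + IL-6 40 pM, 5 h, 37 C; LiveBLAzer 2.5 h RT; 460/530 nm emission ratio. Normalized to 300 pM IL-6 and 125 nM JAK inhibitor controls.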

[5] = target: Glucocorticoid receptor (Homo sapiens) (UniProt P04150); test: GR-GFP Redistribution (AID 450;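 active = compounds whose dose series gives a full or clear partial fitted curve of increased nuclear translocation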; also: potency is read from the fitted curve at half-maximal effect); details: U2OS GR-GFP nuclear translocation, laser cytometry, 2 h
Sequence of Glucocorticoid receptor (Homo sapiens) (P04150 whole entry, looked up, the tested form may be a part): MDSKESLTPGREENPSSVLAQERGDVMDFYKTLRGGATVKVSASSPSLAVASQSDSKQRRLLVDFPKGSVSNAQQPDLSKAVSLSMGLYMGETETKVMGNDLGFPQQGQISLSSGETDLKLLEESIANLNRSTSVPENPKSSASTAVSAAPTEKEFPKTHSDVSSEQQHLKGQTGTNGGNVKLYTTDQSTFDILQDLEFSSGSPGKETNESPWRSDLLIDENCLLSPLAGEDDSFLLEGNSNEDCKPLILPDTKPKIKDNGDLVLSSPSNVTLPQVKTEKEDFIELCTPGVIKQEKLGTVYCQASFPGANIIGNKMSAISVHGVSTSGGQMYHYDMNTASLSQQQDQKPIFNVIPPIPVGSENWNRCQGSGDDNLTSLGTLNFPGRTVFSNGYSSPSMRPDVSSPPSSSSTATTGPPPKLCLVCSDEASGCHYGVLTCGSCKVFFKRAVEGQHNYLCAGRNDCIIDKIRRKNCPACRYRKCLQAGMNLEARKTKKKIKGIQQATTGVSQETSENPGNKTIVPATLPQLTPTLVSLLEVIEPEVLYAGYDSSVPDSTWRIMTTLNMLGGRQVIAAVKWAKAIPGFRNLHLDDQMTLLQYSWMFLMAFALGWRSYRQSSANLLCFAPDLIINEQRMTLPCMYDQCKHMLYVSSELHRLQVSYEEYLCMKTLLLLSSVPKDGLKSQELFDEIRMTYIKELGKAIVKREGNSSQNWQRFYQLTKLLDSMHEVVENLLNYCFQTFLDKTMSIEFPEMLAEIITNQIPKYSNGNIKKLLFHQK

[6] = target: Glucocorticoid receptor (Homo sapiens) (UniProt P04150); test: GR-EFC Redistribution (AID 451; calls by dose curve; also: potency is read from the fitted curve at half-maximal effect); details: CHO-K1 GR-EFC translocation, beta-gal luminescence, 2 h
In short: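 CHO-K1 cells expressing nuclear EA and GR-ED fragments of b-gal; compounds titrated up to 46 uM final, 2 h at 37 C. GR nuclear translocation read as complemented b-gal luminescence after 1 h RT detection.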

[7] = target: Mitogen-activated protein kinase 10 (Mus musculus) (UniProt Q61831); test: JNK3 AlphaScreen Assay (AID 530);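 also: kinase came from lysate of stimulated human HepG2 cells; signal reports phosphorylation of biotinylated GST-cJun 1-79 at Ser73 with 10 µM ATP; % is scaled to controls: 0 for no effect and ±100 for the full control effect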
In short: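 Pre-activated (IL-1β/TNFα) JNK3 in HepG2 lysates phosphorylates biotin-GST-cJun(1-79), 10 uM ATP; anti-phospho-cJun(Ser73) AlphaScreen read at room temperature, pH 7.6 Tris buffer. Compounds pre-incubated 15 min as titrations.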

[8] = target: Guanine nucleotide-binding protein G(i) subunit alpha-1 (Homo sapiens) (UniProt P63096); test: qHTS Assay for Inhibitors of RGS12 GoLoco Motif Activity (Green Fluorophore) (AID 879; active = well fitted curve in the direction sought with a large enough effect; an effect the other way counts as inactive or inconclusive;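 also: 0% = labeled peptide with Gαi1 and full inhibition = labeled peptide alone without protein; negative values mean loss of peptide binding seen as reduced polarization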)
Sequence of Guanine nucleotide-binding protein G(i) subunit alpha-1 (Homo sapiens) (P63096 whole entry, looked up): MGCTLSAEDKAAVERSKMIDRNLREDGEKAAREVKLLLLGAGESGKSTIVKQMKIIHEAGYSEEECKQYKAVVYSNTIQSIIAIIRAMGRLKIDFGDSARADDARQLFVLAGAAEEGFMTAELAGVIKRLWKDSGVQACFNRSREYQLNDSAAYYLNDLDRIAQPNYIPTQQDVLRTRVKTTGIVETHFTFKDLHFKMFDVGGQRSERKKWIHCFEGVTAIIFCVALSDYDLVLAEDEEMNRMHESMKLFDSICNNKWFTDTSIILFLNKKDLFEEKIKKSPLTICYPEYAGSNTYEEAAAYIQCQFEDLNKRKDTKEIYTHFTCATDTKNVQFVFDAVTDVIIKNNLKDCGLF
In short: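 Fluorescence polarization assay: 50 nM Gαi1 with 10 nM FITC-labeled RGS12 GoLoco peptide in 10 mM Tris pH 7.5, 150 mM NaCl, 0.1 mM GDP, 0.05% NP40, 10 min at room temperature with compound.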

[9] = target: Pyruvate kinase (Leishmania mexicana) (UniProt Q27686); test: qHTS Validation Assay for Inhibitors of Leishmania Mexicana Pyruvate Kinase (AID 945; active = well fitted curve in the direction sought with a large enough effect; an effect the other way counts as inactive or inconclusive;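 also: 0% = DMSO only neutral control wells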)
Sequence of Pyruvate kinase (Leishmania mexicana) (Q27686 2-499 E452W): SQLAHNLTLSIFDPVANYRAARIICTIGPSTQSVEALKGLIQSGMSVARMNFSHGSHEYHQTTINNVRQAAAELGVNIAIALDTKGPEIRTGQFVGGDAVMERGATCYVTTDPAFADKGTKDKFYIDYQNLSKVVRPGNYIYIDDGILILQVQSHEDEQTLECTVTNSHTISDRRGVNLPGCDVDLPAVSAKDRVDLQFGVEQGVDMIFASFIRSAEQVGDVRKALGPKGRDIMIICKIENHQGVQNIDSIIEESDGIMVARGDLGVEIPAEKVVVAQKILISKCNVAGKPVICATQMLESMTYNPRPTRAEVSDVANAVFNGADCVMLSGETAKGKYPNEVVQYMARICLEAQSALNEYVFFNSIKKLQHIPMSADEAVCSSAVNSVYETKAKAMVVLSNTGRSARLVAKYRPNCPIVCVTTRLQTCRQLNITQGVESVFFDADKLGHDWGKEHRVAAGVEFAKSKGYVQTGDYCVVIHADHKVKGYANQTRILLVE
In short: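 Luminescent ATP detection (PKLight) after a 1 h room-temperature reaction of 0.2 nM LmPYK E451W mutant with 0.5 mM PEP and 0.1 mM ADP at pH 7.2. Activity is normalized to DMSO-only control wells.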

[10] = target: Pyruvate kinase PKM (Homo sapiens) (UniProt P14618); test: qHTS Assay for Activators of Human Muscle Pyruvate Kinase (AID 954; active = well fitted curve in the direction sought with a large enough effect, not every such curve was filed as active;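 also: 0% = uninhibited enzyme and -100% = no enzyme or full thiadiazolimine inhibition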)
Sequence of Pyruvate kinase PKM (Homo sapiens) (P14618 whole entry, looked up): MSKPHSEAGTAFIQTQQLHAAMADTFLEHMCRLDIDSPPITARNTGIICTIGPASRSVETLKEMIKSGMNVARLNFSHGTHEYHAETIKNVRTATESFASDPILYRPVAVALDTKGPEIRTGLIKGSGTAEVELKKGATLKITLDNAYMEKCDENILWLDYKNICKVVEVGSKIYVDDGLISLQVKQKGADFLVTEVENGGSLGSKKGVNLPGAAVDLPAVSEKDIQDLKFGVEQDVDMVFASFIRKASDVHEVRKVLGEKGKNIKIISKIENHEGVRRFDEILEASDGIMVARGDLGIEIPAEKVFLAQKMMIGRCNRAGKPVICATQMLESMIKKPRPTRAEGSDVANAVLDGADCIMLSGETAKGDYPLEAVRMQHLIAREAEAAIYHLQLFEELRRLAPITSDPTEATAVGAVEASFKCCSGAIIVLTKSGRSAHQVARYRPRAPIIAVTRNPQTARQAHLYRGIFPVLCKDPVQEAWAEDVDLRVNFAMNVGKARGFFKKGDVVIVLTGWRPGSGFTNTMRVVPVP
In short: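 Luminescence from a luciferase ATP-detection/stop reagent reported PKM2 activity. Reactions contained 0.1 nM purified human enzyme, 0.5 mM PEP, 0.1 mM ADP and 7 mM MgCl2 at pH 7.2, run 1 h at RT.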

[11] = target: Alpha-galactosidase A (Homo sapiens) (UniProt P06280); test: Counterscreen for Glucocerebrosidase Inhibitors: qHTS Assay for Human alpha-Galactosidase at pH 4.5 (AID 992; active = well fitted curve in the direction sought with a large enough effect; an effect the other way counts as inactive or inconclusive; also: 0% is about no effect)
Sequence of Alpha-galactosidase A (Homo sapiens) (P06280 whole entry, looked up): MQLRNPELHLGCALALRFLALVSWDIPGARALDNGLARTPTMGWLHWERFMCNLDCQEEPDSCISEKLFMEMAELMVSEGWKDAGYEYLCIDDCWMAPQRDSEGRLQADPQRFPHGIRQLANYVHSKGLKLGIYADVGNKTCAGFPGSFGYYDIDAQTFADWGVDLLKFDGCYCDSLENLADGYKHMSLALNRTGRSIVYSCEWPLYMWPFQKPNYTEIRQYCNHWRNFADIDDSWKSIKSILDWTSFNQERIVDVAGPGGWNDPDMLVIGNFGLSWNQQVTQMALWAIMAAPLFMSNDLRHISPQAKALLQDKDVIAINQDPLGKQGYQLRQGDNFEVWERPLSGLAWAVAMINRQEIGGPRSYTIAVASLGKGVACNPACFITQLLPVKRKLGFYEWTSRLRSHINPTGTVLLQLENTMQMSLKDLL
In short: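 Enzyme at 2 nM final was combined with compound (0.7 nM to 77 uM) and 80 uM 4-methylumbelliferyl alpha-D-galactopyranoside in 50 mM citric acid, 0.005% Tween-20, pH 4.5. After 20 min at room temperature, fluorescence was read (Ex 365/Em 440 nm); AC50 came from Hill fits.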

[12] = target: alpha-glucosidase (Oryza sativa, rice) (UniProt Q653V4); test: Counterscreen for Glucocerebrosidase Inhibitors: qHTS Assay for Rice alpha-Glucosidase at pH 5.0 (AID 997; active = well fitted curve in the direction sought with a large enough effect; an effect the other way counts as inactive or inconclusive;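 also: 0% = full activity with enzyme and -100% = basal without enzyme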)
In short: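 Rice alpha-glucosidase (4 nM final) with 400 uM 4-methylumbelliferyl-alpha-D-glucopyranoside in citrate buffer pH 5.0, 20 min at room temperature, stopped at pH 10; fluorescence 365/440 nm, compounds 0.7 nM–77 uM, AC50 from Hill fits.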

[13] = target: 3',5'-cyclic-AMP phosphodiesterase 4B (Homo sapiens) (UniProt Q07343); test: qHTS Assay for Inhibitors of PDE-IV (AID 607; active = well fitted activation curve with a large enough effect in the main read-out, with a control signal flat, not every such curve was filed as active; also: % of control where 0% means no effect)
Sequence of 3',5'-cyclic-AMP phosphodiesterase 4B (Homo sapiens) (Q07343 whole entry, looked up): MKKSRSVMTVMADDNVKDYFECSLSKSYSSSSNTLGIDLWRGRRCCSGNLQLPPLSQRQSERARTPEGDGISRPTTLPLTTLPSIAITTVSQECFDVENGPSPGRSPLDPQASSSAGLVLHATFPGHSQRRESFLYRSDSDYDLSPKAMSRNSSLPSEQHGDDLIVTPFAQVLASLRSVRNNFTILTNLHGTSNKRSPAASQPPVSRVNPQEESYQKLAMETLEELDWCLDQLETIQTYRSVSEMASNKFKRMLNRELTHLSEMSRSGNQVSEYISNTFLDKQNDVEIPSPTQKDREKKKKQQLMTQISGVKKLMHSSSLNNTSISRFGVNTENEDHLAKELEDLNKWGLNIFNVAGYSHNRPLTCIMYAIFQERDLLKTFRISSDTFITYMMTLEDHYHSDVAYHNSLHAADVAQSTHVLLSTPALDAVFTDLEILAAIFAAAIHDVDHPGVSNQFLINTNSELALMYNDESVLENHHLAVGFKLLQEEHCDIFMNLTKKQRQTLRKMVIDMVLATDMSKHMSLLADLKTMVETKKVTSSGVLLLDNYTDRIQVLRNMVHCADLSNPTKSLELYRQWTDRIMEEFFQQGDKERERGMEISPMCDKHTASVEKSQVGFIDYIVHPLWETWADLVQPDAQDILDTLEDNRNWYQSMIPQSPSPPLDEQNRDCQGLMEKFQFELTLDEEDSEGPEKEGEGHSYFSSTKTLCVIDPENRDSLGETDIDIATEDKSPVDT
In short: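 ACTOne HEK293 cells carry a modified cAMP-gated CNG channel and express endogenous PDE4; plated 1000 cells/well, compounds up to 22.9 uM final. Membrane-potential dye fluorescence (ex 535/em 590) was read; parental cells received 10 uM forskolin + 100 uM RO 20-1724.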

Nc1nc(Cl)nc2c1ncn2[C@@H]1O[C@@H](CO)[C@@H](O)[C@H]1O
inactive: activity change, negative = inhibition [1] -7.62% [at 38 µM] | Potency [2] | activity change, negative = inhibition [3] 2.55% [at 38 µM] | activity, negative = inhibition [4] 7.39% [at 38 µM] | Potency [5] > 46 µM | Potency [6] > 46 µM | Potency [7] | outcome [8] | outcome [9] | outcome [10] | outcome [11] | Potency [12]

CC1(C)CCC(NC(=O)[C@H](N)CCC(=O)O)CC1
inactive: activity change, negative = inhibition [1] 5.34% [at 38 µM] | Potency [2] | activity change, negative = inhibition [3] 2.47% [at 38 µM] | activity, negative = inhibition [4] -7.41% [at 38 µM] | Potency [5] > 46 µM | Potency [6] > 46 µM | Potency [13] | outcome [8] | outcome [9] | outcome [10] | outcome [11] | Potency [12]

COc1cc([C@H](O)CO)ccc1O
inactive: activity change, negative = inhibition [1] -0.627% [at 38 µM] | Potency [2] | activity change, negative = inhibition [3] 2.95% [at 38 µM] | activity, negative = inhibition [4] 17.1% [at 38 µM] | Potency [5] > 46 µM | Potency [6] > 46 µM | Potency [13] | outcome [8] | outcome [9] | outcome [10] | outcome [11] | Potency [12]

CCCC[C@]1(C2CCCC2)Cc2cc(OCC(=O)O)c(Cl)c(Cl)c2C1=O
inactive: activity change, negative = inhibition [1] -1.05% [at 38 µM] | Potency [2] | activity change, negative = inhibition [3] -21.4% [at 38 µM] | activity, negative = inhibition [4] -1.69% [at 38 µM] | Potency [6] > 46 µM | Potency [7] | outcome [8] | outcome [9] | outcome [10] | outcome [11] | Potency [12]

CNc1ncnc2c1ncn2[C@H]1C[C@@H](OP(=O)(O)O)[C@H](COP(=O)(O)O)O1
inactive: activity change, negative = inhibition [1] -5.54% [at 38 µM] | Potency [2] | activity change, negative = inhibition [3] 5.84% [at 38 µM] | activity, negative = inhibition [4] -2.5% [at 38 µM] | Potency [5] > 46 µM | Potency [6] > 46 µM | Potency [13] | outcome [8] | outcome [9] | outcome [10] | outcome [11]

COc1cc([C@H](O)C(=O)O)ccc1O
inactive: activity change, negative = inhibition [1] 5.25% [at 38 µM] | Potency [2] | activity change, negative = inhibition [3] -1.26% [at 38 µM] | activity, negative = inhibition [4] 4.86% [at 38 µM] | Potency [5] > 46 µM | Potency [6] > 46 µM | Potency [13] | outcome [8] | outcome [9] | outcome [10] | outcome [11] | Potency [12]

C=C[C@H]1CN2CC[C@@H]1C[C@H]2[C@@H](O)c1ccnc2ccc(OC)cc12
inactive: activity change, negative = inhibition [1] -5.24% [at 17.2 µM] | Potency [2] | activity change, negative = inhibition [3] -13% [at 17.2 µM] | activity, negative = inhibition [4] -9.97% [at 17.2 µM] | Potency [7]

Cc1ccccc1CNc1ncnc2c1ncn2[C@@H]1O[C@@H](CO)[C@H](O)[C@@H]1O
inactive: activity change, negative = inhibition [1] 0.479% [at 38 µM] | Potency [2] | activity change, negative = inhibition [3] 10.4% [at 38 µM] | Potency [5] > 46 µM | Potency [6] > 46 µM | Potency [13] | outcome [8] | outcome [9] | outcome [10] | outcome [11] | Potency [12]

O=C1C(=O)c2ccccc2C(O)=C1C(C1=C(O)c2ccccc2C(=O)C1=O)c1ccc(Cl)cc1
active: Potency [2] 3.98 µM
inactive: activity change, negative = inhibition [1] -18% | activity change, negative = inhibition [3] -12.1% | Potency [5] > 46 µM | Potency [6] > 9.22 µM | Potency [7] | Potency [13]

CCCC[S@@](=N)(=O)CC[C@@H](N)C(=O)O
inactive: activity change, negative = inhibition [1] 3.63% [at 38 µM] and -2.23% [at 38 µM] | Potency [2] | activity change, negative = inhibition [3] -1.5% [at 38 µM] and 5.43% [at 38 µM] | Potency [5] > 46 µM | Potency [6] > 46 µM | Potency [7] | Potency [13] | outcome [8] | outcome [9] | outcome [10] | outcome [11] | Potency [12]

COc1c2c(nc3ccccc13)O[C@@H]([C@@](C)(O)CO)C2
active: Potency [2] 15.8 µM
inactive: activity change, negative = inhibition [1] -14.5% [at 38 µM] | activity change, negative = inhibition [3] -2.6% [at 38 µM] | Potency [5] > 46 µM | Potency [6] > 46 µM | Potency [7] | Potency [13] | outcome [8] | outcome [9] | outcome [10] | outcome [11] | Potency [12]

Cc1ncn(-c2ccccc2O)c1C
inactive: activity change, negative = inhibition [1] 4.1% | activity, negative = inhibition [4] 6.2% | Potency [5] > 46 µM | Potency [6] > 9.22 µM | Potency [7] | Potency [13]
active: Potency [2] 0.794 µM
